# Measured values from PubChem BioAssay AID624297 (National Center for Advancing Translational Sciences (NCATS), 2012).
# Hit rate of the full screen: of about 340,000 compounds, about 6,200 (1.8%) were called active. About 10% were inconclusive and are not listed. This excerpt belongs to a sample that is enriched for actives. A number with no mark means an inactive call. Calls follow the shape of the dose curve; as a rule, active = well fitted activation curve with a large enough effect; inconclusive = small, poorly fitted or top-dose-only effect; inactive = no such curve, though single readings can be large or run the other way.
# Assay: A quantitative high throughput screen for small molecules that induce DNA re-replication in SW480 colon adenocarcinoma cells. Also: nearly all actives have a fitted effect of over 55% in size. As to re-replication activation: % of control where 0% means no effect.
# Details: Hoechst DNA content imaging, 48 h; series mostly up to 46.1 µM; re-replication activation: at the top concentration
# Excerpt: H Molecular Libraries Probe Production Network [MLPCN] NIH Chemical Genomics Center [NCGC] MLPCN Grant: Fast Track K99 CA136555 Assay Provider: Melvin DePamphilis, NICHD, NIH Assay Overview Eukaryotic cells normally restrict genome duplication to once per cell division. When this process is aberrant, DNA re-replication occurs when cells reinitiate DNA replication before the first round of replication is complete. DNA re-replication induces the DNA damage response, arrests cell proliferation, and triggers apoptosis. The cell cycle components cyclin A, Cdt-1, Cdc6 and geminin are critical regulators of this process and their misregulation results in DNA re-replication in normal and cancer cells. To identify compounds that induce re-replication in normal cells, an image-based assay was used to measure DNA content of nuclei, as detected by the fluorescent DNA binding dye, Hoechst. Cell nuclei were imaged by a fluorescence scanning plate imager and compounds that induce DNA re-replication were identified by the increase of nuclei with elevated fluorescence intensity
# For screening, 250 cells in 5 uL/well were dispensed into black clear 1536-well plates (Aurora) using a solenoid-based dispenser. Following transfer of 23 nL compound or DMSO vehicle by a pin tool, the plates were incubated 48 hr at 37 C and 5% CO2. After addition of 1 uL/well Hoescht stain, the plates were incubated 40 min at 37 C, 5% CO2 and total intensity of fluorescent objects (nuclei) were enumerated by an Acumen Explorer Ex3 (TTP LabTech) fluorescence scanning plate imager (405 nm excitation, 500-530 nm emission). Keywords: NIH Roadmap, MLPCN, MLI, MLSMR, qHTS, NCGC, DNA replication, cancer
# Potency is read from the fitted curve at half-maximal effect.
Structure (SMILES),re-replication activation,Potency
O=C(OCC(=O)N1CCN(C(=O)c2ccco2)CC1)c1c(Cl)cccc1Cl,-3.88%,
COc1cc(CN2CCC(n3nccc3NC(=O)CCCc3ccccc3)CC2)ccc1O,-4.37%,
O=C1C2C3C=CC(C3)C2C(=O)N1c1ncc([N+](=O)[O-])s1 (stereo not given),-1.99%,
NC(=O)c1ccc(NC(=O)COC(=O)c2c3c(nc4ccccc24)/C(=C\c2ccc4c(c2)OCO4)CCC3)cc1,,7.31 µM (active)
CCCn1c(=O)c(-c2ccccc2)c(O)c2ccccc21,-4.27%,
O=C1Cc2cc(S(=O)(=O)Nc3cccc(F)c3)ccc2N1,-6.13%,
CC1(C)CC(=O)C(CC(=O)N2CCC(Cc3ccccc3)CC2)C(=O)C1,-0.753%,
C/[N+]([O-])=C\c1ccc([N+](=O)[O-])o1,,14.6 µM (active)
COc1ccc(C(CNC(=O)c2cccc(S(=O)(=O)Nc3ccc(Br)cc3)c2)N(C)C)cc1 (stereo not given),6.62%,
COc1ccc(S(=O)(=O)N2CCC(C(=O)NCc3ccco3)CC2)cc1C,7.9%,
CC(=O)NC(=O)c1ccccc1O,-1.55%,
Cc1ccc(S(=O)(=O)C2(S(=O)(=O)c3ccc(C)cc3)CCCC2)cc1,,4.47 µM (active)
O=C(Nc1ccc(S(=O)(=O)N2CCOCC2)cc1)C1CCN(S(=O)(=O)c2ccc(Cl)cc2)CC1,-12%,
COc1ccc(-c2onc(C)c2-c2ccc3c(c2)OCCO3)c(O)c1,,14.6 µM (active)
O=C(Nc1cccc(S(=O)(=O)N2CCCC2)c1)c1cncc(Br)c1,-1.35%,
CC(C)(C)OC(=O)C[C@@H]1C/C=C\C[C@@H](CC(=O)N(CCO)Cc2ccccc2)C(=O)N[C@H](Cc2ccccc2)COC1=O,-1.83%,
Cc1cccc(C)c1NC(=O)CN(C)C(=O)CCC(=O)c1ccccc1,-6.19%,
O=C(Cc1ccc(Cl)cc1)NC1CCS(=O)(=O)C1 (stereo not given),-9.59%,
O=C(O)C(c1cccs1)C1(O)CCCCC1 (stereo not given),-4.11%,
C[C@H](O)[C@@H]1C(=O)N2CCc3ccc(N4CCOCC4)cc3[C@@H]2C[C@@H]1N(C)C(=O)C(C)(C)C,0.113% [at 9.22 µM],
Cc1ccc(NC(=O)C(C)OC(=O)C2CC3CCCC(C2)C3=O)cc1S(=O)(=O)N1CCOCC1 (stereo not given),-2.34%,
O=C(COC(=O)c1ccc(Br)o1)NC12CC3CC(CC(C3)C1)C2,-5.15%,
C=CCC[C@@H](Cc1ccc(F)cc1)C(=O)OC[C@@H](C)NC(=O)[C@H](CC=C)CC(=O)N(CCO)Cc1ccccc1,-0.963%,
O=C(O)CC1=C(Nc2ccccc2)C(=O)N(c2ccccc2)C1c1ccc(Cl)cc1 (stereo not given),3.57%,
Cc1cc(C(=O)Nc2nnc(C3CC3)s2)c(C)s1,-62.8%,

Structure (SMILES),re-replication activation,Potency
COc1cc(C#Cc2ccc3cc(CCCO)oc(=O)c3c2)cc(OC)c1,,3.26 µM (active)
Cc1sc2nc(SCCO)n(-c3ccccc3)c(=O)c2c1C,-5.37%,
COc1cccc(NC(=O)CN(C)C(=O)/C=C/c2cn(-c3ccccc3)nc2-c2cccs2)c1,12.5%,
O=C(Cc1ccc(NC(=O)C2CCCN(C(=O)CCc3ccccc3)C2)cc1)Nc1ccc(C(=O)N2CCOCC2)cc1 (stereo not given),-31.4% [at 9.22 µM],
CN1C(=O)c2ccc(NC(=O)c3c(F)c(F)c(F)c(F)c3F)cc2C1=O,-4.95%,
CCN(C(=O)COC(=O)c1ccccc1O)c1cccc2ccccc12,1.88%,
O=[N+]([O-])c1cc2ccccc2nc1-c1ccccc1,-4.95%,
Cc1ccc2nc3c(cc(C(=O)NCCc4ccccc4)c(=N)n3CC3CCCO3)c(=O)n2c1 (stereo not given),,11.6 µM (active)
O=C1N[C@@H](c2ccccc2)COC(=O)[C@H](Cc2ccc(F)cc2)C/C=C\C[C@@H]1CC(=O)N(CCO)Cc1ccccc1,-12.5%,
Cc1ccc2[nH]c(=O)c(CC(=O)O)c(-c3ccccc3)c2c1,3.85%,
CCCCOc1ccc(C(=O)NN2CCN(C)CC2)cc1,3.08%,
CC(C)(C)NS(=O)(=O)NC(=O)C1=C(N2CCCC2)COC1=O,-8.73%,
C=CCN(CC=C)S(=O)(=O)c1ccc(C(=O)Nc2sc3c(c2C(N)=O)CCCCC3)cc1,,9.2 µM (active)
Cc1cc(Cl)ccc1OCCCC(=O)NCc1ccncc1,2.62%,
COc1ccc2sc(-c3ccc(S(C)(=O)=O)cc3)c(C#Cc3cncn3C)c2c1,,5.8 µM (active)
CCn1cc(CN2CCC(C(=O)Nc3cccc(-c4cccc(Cl)c4)c3)CC2)cn1,,18.4 µM (active)
CCC(CO)Oc1cc(NC(=O)c2cccc3ccccc23)c2ncn(C(C)C)c2c1 (stereo not given),-5.66% [at 9.22 µM],
O=C(NCCN1CCOCC1)c1ccc2c(c1)ncn2C1CCCC1,10.1%,
CC(C)c1nc2ccc(C(=O)O)cc2[nH]1,7.69%,
CCOC(=O)c1ccc(NC(=O)c2cccnc2)cc1,-8.89%,
Cc1cccc(N2O[C@H]3C=CC2CCCC3)n1,0.356%,
Cc1cc(C)nc(Nc2cc([N+](=O)[O-])ccc2C)n1,-0.192%,
CN1C=CC=C/C1=C1\SC(=S)N(Cc2ccccc2)C1=O,,23.1 µM (active)
Cn1c(=S)sc2ccc3ccccc3c21,-4.54%,
CNC(=S)NNC(=O)c1sccc1OCc1ccccc1,-0.0576%,

Structure (SMILES),re-replication activation,Potency
COc1cccc(OC)c1C(=O)Nc1sc2c(c1C(N)=O)CCCC2,119%,
CN1CCN(S(=O)(=O)c2ccc(NC(=S)NC(=O)C3CC3)cc2)CC1,-9.04%,
Cc1ccc(S(=O)(=O)c2cc3c(=O)n4cccc(C)c4nc3n(CCc3ccccc3)c2=N)cc1C,0.0757%,
COc1cc(C(=O)NC2CCN(C)CC2)ccc1Nc1ncc2c(n1)N(C1CCC(O)CC1)CCC(=O)N2C (stereo not given),-0.0388%,
Cc1ccccc1NC(=O)c1ccccc1NS(=O)(=O)c1cccc2cccnc12,-6.45%,
COc1ccc(CCNC(=O)COC(=O)c2ncc(Cl)c(Cl)c2Cl)cc1OC,5.84%,
COc1ccc(/C=C2/CCCc3ccccc3C2=O)cc1,,9.2 µM (active)
Cc1cc(Oc2ccc(Cl)cc2)nc(SCC(=O)c2ccccc2)n1,12.8%,
O=C(NNC(=O)c1ccccc1O)c1ccccc1O,,1.64 µM (active)
CCCCCCc1ccc(O)cc1O,0.114%,
COC(=O)COc1cccc2c(=O)n(CC(=O)NCc3ccccc3)ccc12,,2.59 µM (active)
C=CCn1c(C)cc(C2=NNC(=NCC)SC2)c1C,1.88%,
CCOC(=O)CSC1=C(C#N)C(c2sccc2C)CC(=O)N1 (stereo not given),,5.01 µM (active)
Cc1cc(C(=O)CCC(=O)NNC(=O)c2ccccc2O)c(C)s1,3.5%,
CN(C)C(=O)CCc1ccc2c3c([nH]c2c1)[C@]1(C)[C@@H](C(=O)N2CCOCC2)C[C@H](CC(=O)NCCc2ccccn2)C(=O)N1CC3,2.59%,
O=C1C(Cl)=C(Oc2ccccc2)C(=O)c2ccccc21,,2.06 µM (active)
COCc1cc(C)nc2sc(C(=O)NC3CCCCC3)c(N)c12,-5.55%,
CN(C)C(=O)CCc1ccc2c3c([nH]c2c1)[C@]1(C)[C@@H](C(=O)N2CCCCC2)C[C@H](CC(=O)NCCC2=CCCCC2)C(=O)N1CC3,1.36%,
CCCCCCCCNS(=O)(=O)CCNC1CCCCC1,-37.2%,
O=C(NCC1CCCO1)c1cc2c([nH]c3ccccc32)c(-c2ccc(F)cc2)n1 (stereo not given),4.34%,
O=C(NN1C(=O)C2C(C1=O)C1C=CC2C12CC2)c1ccccc1Cl (stereo not given),-0.766%,
Cc1ccc(NC(=O)CC(=O)Nc2ccc(C)cc2)cc1,-5.7%,
FC(F)(F)c1cnc(Oc2ccccc2-c2nnc(-c3ccc(Cl)cc3)o2)c(Cl)c1,-3.88%,
CC(NC(=O)c1ccccc1F)c1cccc2ccccc12 (stereo not given),-6.5%,
COc1ccc(CNCCCn2cnc3c(OCc4ccccc4)ncnc32)cc1,-0.249%,

Structure (SMILES),re-replication activation,Potency
COc1ccc2c(CC(=O)NNC(=O)c3ccccc3F)coc2c1,2.49%,
CCC1([N+](=O)[O-])COC(c2ccc(C(C)C)cc2)OC1 (stereo not given),-14.6%,
COc1ccc(C)c(Cn2c(-c3nonc3N)nc3ccccc32)c1,,5.17 µM (active)
COC(=O)c1ccc(CNC(=O)Cn2cc(C)c(=O)[nH]c2=O)cc1,-7.02%,
Cc1ccc(C(=O)COc2cccc(NC(=O)c3ccco3)c2)cc1,-1.13%,
O=C(CC(O)(C(F)(F)F)C(F)(F)F)Nc1ccc(Cl)c(Cl)c1,,14.6 µM (active)
O=C(CNC(=O)c1cc(S(=O)(=O)N2CCOCC2)ccc1N1CCCC1)Nc1ccc(F)c(F)c1,-6.04%,
Cc1ccc(Cn2c(C)c3cnn(CC(=O)NCCN4CCOCC4)c(=O)c3c2C)cc1,-3.76%,
Cn1nc(-c2ccccc2)c(CSc2cccc(Cl)c2)c1Cl,,16.4 µM (active)
C#CCOCCOCCOCCNc1nc(N2CCN(C(=O)[C@H](CCCN=C(N)N)n3cc(C(N)[C@@H](C)CC)nn3)CC2)nc(N2CCN(C(=O)[C@H](CO)n3cc([C@@H](N)C(C)C)nn3)CC2)n1 (stereo not given in full),-3.08%,
O=C(O)c1ccc(S(=O)(=O)c2ccccc2)s1,2.18%,
COc1ccc(/C=C/C(=O)Nc2ccc(C)cc2)cc1S(=O)(=O)N1CCOCC1,-2.91%,
C#CCOCCOCCOCCNc1nc(N2CCN(C(=O)Cn3cc(CCO)nn3)CC2)nc(N2CCN(C(=O)Cn3cc(CCCN=C(N)N)nn3)CC2)n1,-27.1%,
Cc1cccn2c(=O)c3cc(C(=O)NCCN4CCOCC4)c(=N)n(Cc4cccnc4)c3nc12,,4.11 µM (active)
COC(=O)COc1cccc2c(=O)n(CC(=O)NCCc3ccc(OC)c(OC)c3)ccc12,0.74%,
O=C1NC(c2ccccc2)Cc2ccncc21 (stereo not given),-3.42%,
C/C(=N\NC(=O)c1ccoc1C)c1ccccc1O,,2.31 µM (active)
CCCCNC1(C#N)CCN(Cc2ccccc2)CC1,-1.42%,
CC(C)c1nccn1S(=O)(=O)c1cc([N+](=O)[O-])ccc1Cl,-7.61%,
COc1ccccc1CNC(=O)c1ccc(Cl)c(S(=O)(=O)N2CCCC2)c1,-7.01%,
CN(C)CCNC(=O)c1[nH]nc2c1CCc1ccccc1-2,-14.4%,
COC(=O)Cc1csc(Nc2c(C)n(C)n(-c3ccccc3)c2=O)n1,-10.6%,
COc1ccc(-c2cc(C(=O)NCCCn3ccnc3)no2)cc1,-4.18%,
CN(C)c1ccc(Nc2c3c4c(cccc4n(C)c2=O)C(=O)c2ccccc2-3)cc1,,7.31 µM (active)
CC(C)(C)OC(=O)C[C@H]1C/C=C\C[C@@H](CC(=O)N[C@H](CO)Cc2ccccc2)C(=O)NC[C@@H](c2ccccc2)OC1=O,-9.13%,
